# Shown are actives, neighbours in structure and some others; about 15% of the full set was active somewhere.
# HCMV inh = human cytomegalovirus inhibition. HFF cells, HCMV-luciferase reporter, 72 h; active compounds read low. activity change, negative = inhibition, % at 57.5 µM. actives 4.5% (n = 410,000); in the data active = activity change below about -60%; inconclusive = no clear call, values can overlap the other calls; inactive = above about -39%; also: % is scaled to controls: 0 for no effect and ±100 for the full control effect
#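 Screen run at 2 compound doses on HFFs infected with reporter HCMV, MOI 1 PFU/cell. Luciferase activity from cell lysates at 72 h post infection gave inhibition relative to buffer-only and Salinomycin wells.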
# HCV inh = inhibitors of hepatitis C virus infection. Potency, µM (titrated, usually from 41.8 µM), without a hit: top-dose activity change, negative = inhibition, hits mostly inhibitors. Huh7.5.1 HCVcc-Cre infection, luciferase reporter, 44 h. actives 3.4% (n = 340,000). AID 651820; also: potency is read from the fitted curve at half-maximal effect; % is scaled to controls: 0 for no effect and ±100 for the full control effect
#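 Cells seeded at 1,000/well and cultured 4 h, then compounds added followed by HCVcc-Cre virus (~0.5 moi). After 44 h further culture, luciferase substrate was added, plates held 15 min at room temperature, and luminescence read for 15 sec.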
# Pf growth 96h = P. falciparum growth inhibition at 96 hours; P. falciparum luciferase reporter growth, 96 h; Potency, µM (doses to about 28.7 µM), without a hit: at the top dose activity change, negative = inhibition, usual class: inhibitors; actives 6.9% (n = 320,000); AID 504834; also: potency is read from the fitted curve at half-maximal effect; % is scaled to controls: 0 for no effect and ±100 for the full control effect
#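 Cell-based qHTS: luciferase-tagged P. falciparum in erythrocytes (2% hematocrit, 0.05% parasitemia final) incubated with compounds for 96 hours, 37 C, 5% CO2; luciferase detection reagent then added and luminescence measured.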
# Sm TGR block = inhibitors of Schistosoma mansoni thioredoxin glutathione reductase. Potency, µM (series often up to 114 µM), inactives show at the top dose activity change, negative = inhibition, usual class: inhibitors. purified TGR, DTNB reduction, TNB absorbance 405 nm. AID 485364. actives 3% (n = 360,000); also: potency is read from the fitted curve at half-maximal effect; % is scaled to controls: 0 for no effect and ±100 for the full control effect; nearly all actives have a fitted effect of over 60% in size
#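 TGR 20 nM + NADPH 100 uM (dispensed conc.), cpd preinc 15 min RT; start with NADPH (500 uM addition) then DTNB (15 mM addition). Kinetic TNB absorbance, 405 nm filter. Four-parameter Hill fit across titration.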
# Pf growth 48h = P. falciparum growth inhibition at 48 hours (one generation); P. falciparum luciferase growth in erythrocytes, 48 h; AID 504832; actives 5.9% (n = 310,000); Potency, µM (top dose mostly 28.7 µM), inactives show at the top dose activity change, negative = inhibition, most hits filed as inhibitors; also: potency is read from the fitted curve at half-maximal effect; % is scaled to controls: 0 for no effect and ±100 for the full control effect
#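 Erythrocytes infected with P. falciparum carrying an integrated firefly luciferase reporter (2% hematocrit, 0.1% parasitemia final) were exposed to compounds in RPMI 1640 with 0.5% Albumax at 37 C, 5% CO2. Growth inhibition was scored as reduced luminescence.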
# SARS PLpro yeast = blocks SARS-CoV papain-like protease in a yeast assay | S. cerevisiae expressing SARS-CoV PLpro, growth rescue | Potency, µM (titrated, usually from 32.9 µM), for the others: at the top dose activity, positive = growth rescue, hits mostly activators | AID 485353 | actives 0.19% (n = 330,000); calls by dose curve; also: potency is read from the fitted curve at half-maximal effect; 0% is about no effect; nearly all actives have a fitted effect of over 55% in size
# An asterisk follows results filed as active; ? = inconclusive; · = not tested or not shown; [ ] = another dose, or the depositor's remark. Unless noted, calls follow the shape of the dose curve; as a rule, active = well fitted curve in the direction sought with a large enough effect; inconclusive = small, poorly fitted or top-dose-only effect, or another doubt; inactive = no such curve, though single readings can be large; an effect the other way counts as inactive or inconclusive.
SMILES,HCMV inh,HCV inh,Pf growth 96h,Sm TGR block,Pf growth 48h,SARS PLpro yeast
O=C(O)c1ccccc1C(=O)c1ccc(Br)s1,-2,15%,30%[1.15 µM],-28%,-16%,20%
CCOC(=O)c1c(C)c(C(=O)NCc2cccnc2)c(C)n1CC,-14,2%,3.7µM*,-5%,-2%,-1%
O=C(C[C@H]1C[C@H](C(=O)N2CCOCC2)[C@@]2(CCC3CCCC3)c3[nH]c4cc(-c5ccco5)ccc4c3CCN2C1=O)NCCCn1ccnc1,-90*,-8%,·,·,·,-5%
COc1ccc(CCNC(=O)c2cc(S(=O)(=O)N3CCOCC3)cn2C)cc1OC,16,-17%,7.4µM*,-10%,17%,6%
C=CC[C@]12CCc3sccc3C1N(c1ccc(C(=O)OCC)cc1)C2=O (some centres not stated),26,?,?,-6%,10µM*,0%
COc1cc2cnc(-c3cccnc3)cc2cc1OC,1,-14%,·,·,·,7%
COc1cccc(CNC(=O)CN2c3cccc4cccc(c34)S2(=O)=O)c1,-88*,-26%,5%,-11%,0%,-5%
COc1cc(/C=N/NC(=O)c2ccncc2)ccc1OC(=O)c1cc(OC)c(OC)c(OC)c1,-5,-25%,-3%,5%,-3%,1%
CC(=O)c1cccc(N(C(=O)c2ccccn2)C(C(=O)NC2CCCCC2)c2ccccc2)c1 (configuration not stated),-19,-5%,10µM*,-11%,-26%,0%
CCOc1ccc(NC(=O)CN(C)S(=O)(=O)c2cccc3cccnc23)cc1,6,-14%,?,4%,4%,-1%
CCOC(=O)c1sc(NC(=O)CN(CC(C)C)CC(C)C)c(C(=O)OCC)c1C,-95*,-5%,·,-1%,2.3µM*,-2%
CC(C)C(=O)N1CCC(CN=Cc2c(O)n(C3CCCCC3)c(=O)n(C3CCCCC3)c2=O)CC1,-4,?,-19%,-10%,1.5µM*,-9%
CC(=O)c1cccc(-n2c(=O)c3c4c(sc3n(CC(=O)c3ccc(Cl)cc3)c2=O)CN(C(C)=O)CC4)c1,6,·,·,5%,·,·
Cc1oc2ccc(O)c(CN(C)Cc3ccccc3)c2c1C(=O)Nc1cccc(Cl)c1C,-66*,·,·,-15%,·,·
C=CCN1CC(C(=O)N(CCCN(C)C)C(=O)NCC)CC2c3cccc4[nH]cc(c34)CC21 (configuration not stated),·,·,11µM*,·,19µM*,·
Cc1nn(Cc2ccc(Cl)cc2Cl)c(C)c1NC(=O)c1sc2ccccc2c1Cl,-29,-17%,11%,?,-17%,5%
Cn1c(CCNC(=O)c2ccco2)nc2cc([N+](=O)[O-])ccc21,5,-13%,2.6µM*,-18%,8%,0%
Cc1ccc(-c2nnc(Nc3ccc(Cl)cc3)c3ccccc23)cc1S(=O)(=O)NCC1CCCO1 (configuration not stated),-34,·,·,-1%,·,·
CC(C)(C)c1ccc(-c2csc(NNC3=NCCCCC3)n2)cc1,-5,25µM*,·,20%,10µM*,-8%
CCOc1ccc(-n2c(SCC(=O)Nc3ccc(CC)cc3)nc3n[nH]c(C)c3c2=N)cc1,-23,-28%,?,-4%,11%,0%
O=C1C=C(c2cccc(Cl)c2O)C[C@@H](c2ccc3c(c2)OCO3)C1,61,23%,?,-19%,12µM*,2%
CCOC(=O)c1c(C)nc(C)c(C(=O)OCC)c1-c1ccccc1,9,-20%,0%,-7%,31%,2%
CCOC(=O)c1c(-c2ccc(C)o2)csc1NC(=O)COC(=O)c1ccc(NC(N)=O)cc1,-24,?,·,10µM*,8.3µM*,15%
COCCn1c(=S)[nH]c2cc(C(=O)NCCc3ccccc3)ccc2c1=O,-12,?,14%,2%,-15%,0%
Cc1ccc(C(=O)N/C(=C/c2ccccc2)C(=O)NC(Cc2ccccc2)C(=O)O)cc1 (configuration not stated),-20,-2%,25%,3%,4%,-1%
